Assay results as given in the supplement of paper PMC10646978.
± gives the standard deviation.

What was measured:
Settings in all cases: modulator concentration 10 µM
[1] = test system: RAW-Dual (murine macrophage reporter line); assay: NF-kB reporter (SEAP) activity fold change vs agonist alone; higher = enhanced NF-kB activity
Method in brief: (§1)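 Compound reached 10 μM final in each well by pin transfer, onto RAW-Dual murine macrophage reporter cells seeded at 50 000 per well in 384-well plates. After 1 hour at 37 °C, the cells were stimulated overnight with a PRR agonist. SEAP in the supernatant was read with QUANTI-Blue at 620 nm absorbance for NF-κB, and Lucia luciferase was read with QUANTI-Luc luminescence for IRF. Each signal was turned into fold change against the mean agonist-only control on the same plate, and two replicate plates were averaged with propagated errors.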

[2] = test system: RAW-Dual (murine macrophage reporter line); assay: IRF reporter (Lucia luciferase) activity fold change vs agonist alone; higher = enhanced IRF activity
Method in brief: as §1

[3] = test system: RAW-Dual (murine macrophage reporter line); assay: viability score (confluency relative to resting cells, overnight) (fraction); higher = more viable, active = viable (0.7 or more)
Method in brief: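 In 384-well plates, RAW-Dual macrophages received compound at a final 10 μM overnight. Two confluency masks were then made with IncuCyte software from IncuCyte images of all imaged wells. The viability score is defined as confluency relative to resting cells. Passing the cutoff required both masks to lie above 70% of resting cells.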

[4] = agonist: CpG ODN 1826 0.5 ug/mL

Structure (SMILES)	NF-kB reporter [1, 4]	NF-kB reporter ([1]; agonist: LPS 0.1 ug/mL)	NF-kB reporter ([1]; agonist: MPLA […])	IRF reporter ([2]; agonist: 3'3'-cGAMP 10 ug/mL)	IRF reporter ([2]; agonist: LPS 0.1 ug/mL)	IRF reporter ([2]; agonist: MPLA […])	viability score [3]
Cn1nc2c(c1CNS(=O)(=O)CCC(F)(F)F)CCC2	0.93 ± 0.077	0.805 ± 0.064	1.17 ± 0.15	1.01 ± 0.049	1.32 ± 0.2	1.41 ± 0.49	0.981 (active)
ON=C1ON=C(c2ccccc2)C1=NO	0.867 ± 0.067	0.775 ± 0.038	0.875 ± 0.078	0.176 ± 0.0086	1.29 ± 0.078	1.42 ± 0.13	0.998 (active)
COc1cc(C2C(C(=O)c3ccccc3)=C(O)C(=O)N2c2cccnc2)ccc1O (configuration not stated)	0.915 ± 0.14	0.595 ± 0.13	0.582 ± 0.1	0.758 ± 0.068	0.849 ± 0.074	0.785 ± 0.13	0.97 (active)
COc1ccc(C(=O)ON=C(N)c2ccc(OC)c(OC)c2)cc1OC	0.825 ± 0.096	0.878 ± 0.09	0.971 ± 0.086	0.933 ± 0.078	1.1 ± 0.07	1.13 ± 0.11	1.01 (active)
CC1CCN(c2ccc(-c3ccc(NC(=O)c4ccc5ncsc5c4)cc3)nn2)CC1	0.914 ± 0.039	0.98 ± 0.078	1.02 ± 0.057	0.967 ± 0.045	1.09 ± 0.12	1.17 ± 0.23	0.986 (active)
COc1cccc2c1C(=O)c1c(O)c3c(c(O)c1C2=O)C[C@@](O)(C(C)=O)C[C@@H]3O[C@H]1C[C@H](N)[C@H](O)[C@H](C)O1 [Prestw-487]	0.0705 ± 0.0054	0.0667 ± 0.019	0.095 ± 0.0092	0.0214 ± 0.0026	0.024 ± 0.0063	0.0245 ± 0.0067	0.325 (inactive)
COc1cc(C=NNC(=O)CSc2ccccn2)cc(Cl)c1O	1.16 ± 0.073	1.02 ± 0.15	0.953 ± 0.026	1.04 ± 0.042	0.95 ± 0.12	0.94 ± 0.18	1 (active)
O=C1CCCC2=C1C(c1ccc(C(F)(F)F)cc1)Nc1ccc(C(=O)c3ccccc3)cc1N2 (configuration not stated)	0.885 ± 0.08	1.19 ± 0.068	0.759 ± 0.045	1.55 ± 0.091	1.36 ± 0.14	1.04 ± 0.12	0.942 (active)
CCn1cc(C(=O)O)c(=O)c2cc(F)c(N3CCN(C)CC3)cc21.CS(=O)(=O)O	1.12 ± 0.15	1.3 ± 0.22	0.938 ± 0.096	0.858 ± 0.037	1.45 ± 0.12	1.17 ± 0.11	0.986 (active)
O=c1cc(O)nc(SCc2c(F)c(F)c(F)c(F)c2F)[nH]1	1.01 ± 0.08	0.913 ± 0.07	1.05 ± 0.049	0.646 ± 0.066	1.01 ± 0.1	1.03 ± 0.21	1 (active)
COc1ccc(-c2[nH]c(-c3ccccc3)nc2SCC(=O)NC2CCCC2)cc1	0.875 ± 0.061	1.07 ± 0.069	1.64 ± 0.11	0.892 ± 0.03	1.09 ± 0.095	1.11 ± 0.1	1 (active)
